We go through 14 molecules from PubChem BioAssay (NCI).

Some test systems named below: NCI-H23 lung; NCI-H226 lung; NCI-H322M lung; HOP-62 NSCLC; NCI-H460 lung; HOP-92 NSCLC; NCI-H522 lung; A549/ATCC NSCLC; 786-0 renal; COLO 205 colon.
Common to all, as to assay: NCI-60 one-dose screen, 48 h (100 = growth as untreated, 0 = no growth, -100 = all killed)
Common to all, as to conditions: 10 µM unless noted

The panel holds about 83,000 compounds, 20% with a hit somewhere; the sample as a whole holds those more often.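 96-well plates, one dose, 48 hours. Percent growth reported; active if below 10.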 Values without a mark were called inactive. Calls of active or inactive are those of the source.

`N#Cc1c(-c2cccs2)cc(-c2cccnc2)[nH]c1=O`: the growth was 102% in the experiment with NCI-H23 lung; 98.5% in the experiment with NCI-H226 lung; 96.8% in the experiment on NCI-H322M lung; 90.3% in the experiment with HOP-62 NSCLC; 110% in the experiment on NCI-H460 lung; 104% in the experiment on HOP-92 NSCLC. Moreover, the growth is 98.7% in the experiment on NCI-H522 lung, 97.8% with A549/ATCC NSCLC and 103% in the experiment on 786-0 renal.
As for `CCOC(=O)C1=C(NC)OCC1=O`, the growth is 99.9% in the experiment on NCI-H23 lung; 96.3% with NCI-H226 lung; 100% with NCI-H322M lung; 100% with HOP-62 NSCLC; 101% in the experiment with NCI-H460 lung; 83.5% in the experiment on HOP-92 NSCLC. Further, the growth in the experiment on NCI-H522 lung was 96.7%; with A549/ATCC NSCLC it was 90.9%; with 786-0 renal it was 106%.
In the case of `CCOC(=O)c1cnc2ccccc2c1Cl`, the growth with NCI-H23 lung was 96.9%; in the experiment with NCI-H226 lung, 99.2%; in the experiment with NCI-H322M lung, 122%; with HOP-62 NSCLC it was 99.6%; with NCI-H460 lung, 93%; in the experiment on HOP-92 NSCLC it was 70.4%. Besides, the growth in the experiment with NCI-H522 lung is 92.1%; in the experiment with A549/ATCC NSCLC it was 104%; with 786-0 renal, 94.3%.
With `Cc1nc2ncnc(Cl)c2[nH]1`, the growth was 95.3% with NCI-H23 lung; 101% with NCI-H226 lung; 98.2% in the experiment with NCI-H322M lung; 112% in the experiment on HOP-62 NSCLC; 104% with NCI-H460 lung; 77.7% in the experiment with HOP-92 NSCLC. Besides, the growth in the experiment on NCI-H522 lung was 91.3%; with A549/ATCC NSCLC it was 93.1%; with 786-0 renal, 105%; in the experiment on COLO 205 colon, 113%.
`O=C(c1ccccc1)C1C(=O)N2C(=S)N(c3ccccc3)C(=O)C2C1c1ccc(Cl)cc1` (centres undefined): the growth in the experiment with NCI-H23 lung is 88.2%; in the experiment with NCI-H226 lung it was 74.5%; in the experiment with NCI-H322M lung, 94.6%; with HOP-62 NSCLC, 93.4%; with NCI-H460 lung, 86.8%; with HOP-92 NSCLC it was 91.3%. The growth in the experiment on NCI-H522 lung was 94%; with A549/ATCC NSCLC, 101%; with 786-0 renal it was 100%.
For the molecule `O=C(NNC(=O)c1ccc(-n2cc(-c3ccccc3)nn2)cc1)Nc1ccccc1`, the growth is 97.6% with NCI-H23 lung; 99.6% with NCI-H226 lung; 108% in the experiment on NCI-H322M lung; 94.8% in the experiment with HOP-62 NSCLC; 109% with NCI-H460 lung; 98.8% in the experiment on HOP-92 NSCLC. Besides, the values for the growth with NCI-H522 lung, in the experiment with A549/ATCC NSCLC and in the experiment with 786-0 renal were 108%, 102% and 104%, respectively.
Regarding `COC(=O)c1cc(-c2ccc(S(C)(=O)=O)cc2)[nH]c1N/N=C/c1c(Cl)cccc1Cl`, the growth with NCI-H23 lung is 29.6%; in the experiment with NCI-H226 lung, 47.5%; in the experiment on NCI-H322M lung, 15.4%; with HOP-62 NSCLC, 3.22% (active); in the experiment with NCI-H460 lung, 3.65% (active); with HOP-92 NSCLC it was 18.9%. For the same molecule, the growth is -15.1% (active) with NCI-H522 lung, 25.2% with A549/ATCC NSCLC and 5.08% (active) in the experiment on 786-0 renal.
On to `O=c1oc2ccccc2cc1C1=NN=C(SCc2ccccc2)SC1`, for which the growth in the experiment with NCI-H23 lung was 94.9%; in the experiment with NCI-H226 lung it was 96.6%; in the experiment with NCI-H322M lung, 102%; with HOP-62 NSCLC it was 82.9%; in the experiment with NCI-H460 lung, 112%; in the experiment with HOP-92 NSCLC, 87.2%. The results for the growth with NCI-H522 lung, in the experiment with A549/ATCC NSCLC and in the experiment with 786-0 renal were 89.2%, 96.6% and 94.8%, respectively.
As to `O=C1c2ccc3c4ccc5c6c(ccc(c7ccc(c2c37)C(=O)N1CCC[P+](c1ccccc1)(c1ccccc1)c1ccccc1)c64)C(=O)N(CCC[P+](c1ccccc1)(c1ccccc1)c1ccccc1)C5=O`, the growth in the experiment with NCI-H23 lung was 28.1%; in the experiment with NCI-H226 lung, 105%; in the experiment on NCI-H322M lung, 84.2%; in the experiment on HOP-62 NSCLC, 60.3%; in the experiment with NCI-H460 lung, 28%; in the experiment with HOP-92 NSCLC, 77.3%. Also, the values for the growth with NCI-H522 lung, in the experiment on A549/ATCC NSCLC and in the experiment with 786-0 renal were 67.6%, 43.8% and 91.2%, respectively.
For the molecule `CCOC(=O)C#Cc1c(C(=O)OCC)nnn1[C@@H]1O[C@H](CO)[C@H]2OC3(CCCCC3)O[C@H]21`, the growth is 93.9% with NCI-H23 lung; 80.7% in the experiment with NCI-H226 lung; 98% in the experiment with NCI-H322M lung; 110% in the experiment with HOP-62 NSCLC; 98.5% with NCI-H460 lung; 54.5% in the experiment with HOP-92 NSCLC. The growth in the experiment with NCI-H522 lung was -25.2% (active); in the experiment on A549/ATCC NSCLC, 95.2%; with 786-0 renal it was 66.9%; with COLO 205 colon, -27.2% (active).
Regarding `Cc1cc2c(O)c(-c3cccc(Cl)c3)c3sc(=O)oc3c2cc1C`, the growth with NCI-H23 lung is 12%; in the experiment on NCI-H226 lung, 42.9%; with NCI-H322M lung, 59.8%; with HOP-62 NSCLC, 76.7%; in the experiment with NCI-H460 lung it was 24.9%; in the experiment on HOP-92 NSCLC, -31.3% (active). For the same molecule, the growth was 12.7% with NCI-H522 lung, 69.1% in the experiment on A549/ATCC NSCLC and 78.8% in the experiment on 786-0 renal.
Consider `COc1cc2c(c(OC)c1OC)C(=O)CC(c1cccc(NC(=O)c3ccc(Br)cc3)c1)O2` (centres undefined), for which the growth was 51.2% in the experiment on NCI-H23 lung; 49.2% in the experiment on NCI-H226 lung; 72.5% with NCI-H322M lung; 47.2% in the experiment with HOP-62 NSCLC; 57% with NCI-H460 lung; 25.7% in the experiment on HOP-92 NSCLC. The growth with NCI-H522 lung was 9.27% (active); in the experiment on A549/ATCC NSCLC, 48.6%; in the experiment with 786-0 renal, 78.1%; in the experiment with COLO 205 colon, 55.5%.
For `O=S(=O)(NCCNc1nccc(-c2c(-c3cccc(F)c3)nc3occn23)n1)c1ccc(Br)cc1`, the growth is 87.9% in the experiment with NCI-H23 lung; 75.5% in the experiment with NCI-H226 lung; 82.1% with NCI-H322M lung; 90.1% with HOP-62 NSCLC; 68.5% with NCI-H460 lung; 74.7% in the experiment on HOP-92 NSCLC. Also, the growth was 81.8% in the experiment on NCI-H522 lung, 53.9% in the experiment on A549/ATCC NSCLC and 76.3% in the experiment with 786-0 renal.
Regarding `CN1CCN(c2ccc(NC(=O)c3nc4ccc5[nH]ncc5c4c4c3CCCC4)cc2C(F)(F)F)CC1`, the growth in the experiment on NCI-H23 lung is 90.2%; in the experiment on NCI-H226 lung it was 80%; in the experiment on NCI-H322M lung, 86.3%; in the experiment with HOP-62 NSCLC it was 72.2%; in the experiment with NCI-H460 lung, -55.4% (active); in the experiment with HOP-92 NSCLC it was 49.2%. The growth was 76.7% in the experiment with NCI-H522 lung, 60.2% in the experiment on A549/ATCC NSCLC and 34.3% in the experiment with 786-0 renal.
